Compound activity deposited in PubChem by National Center for Advancing Translational Sciences (NCATS).
D2 antag = D2 dopamine receptor (human) antagonism | HEK293 TREx D2 cells, calcium flux, dopamine EC80 | inhibition, % at 10 µM | 340,000 compounds, 2% hits | AID 485344; in the data active = inhibition above about 30%; inactive = below that, where a call was filed
Target sequence (P14416 whole entry, looked up): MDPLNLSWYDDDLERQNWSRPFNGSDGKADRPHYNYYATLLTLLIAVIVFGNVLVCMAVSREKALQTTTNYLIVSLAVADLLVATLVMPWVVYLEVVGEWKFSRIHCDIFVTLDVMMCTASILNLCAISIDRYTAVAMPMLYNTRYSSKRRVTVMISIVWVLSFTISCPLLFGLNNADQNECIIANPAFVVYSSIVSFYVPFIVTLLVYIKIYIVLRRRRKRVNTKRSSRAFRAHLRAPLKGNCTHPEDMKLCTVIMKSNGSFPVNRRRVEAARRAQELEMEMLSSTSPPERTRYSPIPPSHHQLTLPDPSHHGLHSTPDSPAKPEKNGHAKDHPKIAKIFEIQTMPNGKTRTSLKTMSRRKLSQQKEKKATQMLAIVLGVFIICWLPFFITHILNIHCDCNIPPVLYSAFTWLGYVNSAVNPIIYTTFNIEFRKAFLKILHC
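Dopamine at EC80 is the agonist stimulus; test compounds precede it by 180 s. Calcium flux read kinetically in a force-coupled, inducible HEK293 T-REx D2 cell line.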
D2 PAM-1 = potentiates the human D2 dopamine receptor allosterically | P14416 | DiscoveRx D2 beta-arrestin cells, luminescence, 90 min; 100% = 57 uM dopamine signal | potentiation, % (concentration not given with the values) | 360,000 compounds, 0.23% hits | AID 624464; in the data active = potentiation above about 50%; inconclusive = mostly about 30% to 49%
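PathHunter D2 cells, attached overnight at 37 deg C, received compound in DMSO plus dopamine at EC20 (50 nM final) for 90 min at 37 deg C. Beta-arrestin recruitment was read as luminescence after 1 h with detection reagent at ambient temperature.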
D2 ag-1 = agonists of human D2 dopamine receptor; P14416; HEK293 T-REx D2 cells, calcium flux agonist mode; activation, % at 2 µM; 340,000 compounds, 0.53% hits; AID 485358;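 active = activation over 3 SD above normal in the single-dose calcium agonist read, cut at about 30% in these data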
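Calcium-flux readout, 1 cycle/sec over 180 s following compound pin transfer, in inducible HEK293 Trex D2 cells (force-coupled); dopamine controls included. Positive calcium responses during this window marked compounds as potential agonists.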
D2 PAM-2 = D2 dopamine receptor (human) potentiation. P14416. HEK293 T-REx D2, calcium flux, EC20 dopamine potentiation. potentiation, % at 10 µM. 340,000 compounds, 0.34% hits;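 active = potentiation over 3 SD above the plate norm, cut at about 30% in these data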
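Potentiation of an EC20 dopamine calcium response measured kinetically over 180 s, after a preceding 180 s compound-only read flagging agonists. Cells: inducible Hek293 Trex D2 line, 4000/well, cultured overnight at 30 C before dye loading.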
D2 ag-2 = activates the human D2 dopamine receptor; activation, % (test concentration not listed); AID 624465; 360,000 compounds, 0.084% hits; DiscoveRx PathHunter D2 beta-arrestin, luminescence, 90 min; 100% = 57 uM dopamine signal; in the data active = activation above about 40%; inconclusive = between about 15% and that limit
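DiscoveRx PathHunter D2 beta-arrestin cells (2,100/well) attached overnight, then compound-stimulated 90 min at 37 C in HBSS/10 mM HEPES/0.1% Tween-20 buffer; beta-galactosidase complementation read by luminescence after 1 h at ambient temperature. Dopamine 57 uM final (EC100) as control.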
Numbers stand for hits; . = inactive; ? = inconclusive; / = not tested or not shown. Hits are enriched below; roughly 2.4% of the tested compounds scored in any of these assays.

SMILES | D2 antag | D2 PAM-1 | D2 ag-1 | D2 PAM-2 | D2 ag-2
O=C(O)c1cccc(-c2ccc(/C=N/Nc3ccc([N+](=O)[O-])cc3)o2)c1 | . | . | 35.7 | . | .
CCn1cc2nc(SCc3cccc(OC)c3)n(Cc3ccc(Cl)cc3)c(=O)c2n1 | / | / | . | . | /
Cc1ccc(C2CCN(C(=S)Nc3cccc(C)c3)C2)cc1 (centres undefined) | . | . | . | 75 | .
CCc1c(O)nc(SCC(=O)N(CC)CC)[nH]c1=O | 34 | . | . | . | .
CCc1ccccc1NC(=O)Cn1nnc2sc3c(c2c1=O)CCC(C(C)(C)C)C3 (centres undefined) | / | / | / | . | /
Cc1cc(C(=O)CSc2nnc(-c3ccc(F)cc3)o2)c(C)n1CC1COc2ccccc2O1 (centres undefined) | 41 | . | . | . | .
O=C(CC[C@H]1O[C@@H](n2ccc(=O)[nH]c2=O)[C@H](O)[C@@H]1O)N[C@H](Cc1ccccc1)C(=O)NC1CCCCC1 | / | . | / | / | .
Cn1c(=O)c(C(=O)COC(=O)c2cc(-c3ccccc3)nc3ccccc23)c(N)n(Cc2ccccc2)c1=O | 31 | / | . | . | /
CCCOc1ccccc1-c1nc(SCC(=O)c2ccccc2)n[nH]1 | / | / | . | / | /
Cc1ccc(-c2nc3sc(CCNS(=O)(=O)c4cc(F)ccc4F)c(C)n3n2)cc1 | / | / | . | . | /
O=C(Nc1nc2ccc(S(=O)(=O)N3CCOCC3)cc2s1)c1cccs1 | 56.6 | . | . | . | .
Cc1cccc(NC(=O)CN(C)C(=O)c2ccc3ccccc3n2)c1C | 30 | . | . | . | .
O=C(Nc1nc2c(F)cccc2s1)c1ccc([N+](=O)[O-])o1 | 33 | . | . | . | .
O=C(CNC(=O)c1ccco1)NCC(=O)OCc1c(F)cccc1Cl | . | . | . | . | .
COc1cccc(NC(=O)C2CC(=O)N(Cc3ccco3)C2)c1 (centres undefined) | 36.6 | . | . | . | .
O=C(CN1C(=O)NC2(CCCCCC2)C1=O)Nc1ccc(Br)cc1Br | 37 | . | . | . | .
COc1ccc2noc3c2c1C(=O)c1ccccc1-3 | / | . | / | / | .
O=C(N/C=N/OCc1ccc(Cl)cc1Cl)NOCc1c(Cl)cccc1Cl | 30.7 | . | . | . | .
CC(NC(=O)c1ccc(NC(=O)c2nsc3ccccc23)cc1)c1ccccc1 (centres undefined) | / | / | / | . | /
CCOC(=O)c1c(C)[nH]c(C)c1S(=O)(=O)NCC1CCN(Cc2cccc(F)c2)CC1 | 74 | . | . | . | .
O=C(COc1cccnc1[N+](=O)[O-])Nc1ccc(F)cc1 | / | . | / | / | .
COc1ccc(-c2nnc(SCCOc3ccccc3C)o2)cc1OC | / | / | . | . | /
CCC(=O)N(Cc1ccco1)Cc1cc2cccc(C)c2n2nnnc12 | 34 | . | . | . | .
Cc1cccc(C(C)C)c1NC(=O)COC(=O)CN1C(=O)C2CC=CCC2C1=O (centres undefined) | . | . | . | . | .
CCc1cc(-c2nnn(-c3cc(C(C)C)ccc3C)c2CC)ccc1-c1cn(CCc2c[nH]c3ccccc23)nn1 | / | . | / | / | .
SMILES | D2 antag | D2 PAM-1 | D2 ag-1 | D2 PAM-2 | D2 ag-2
COc1ccccc1N1CCN(C2CCN(C(=O)COc3cccc(C)c3)CC2)CC1 | 69.4 | . | . | . | .
Oc1ccc(Nc2nc(-c3ccc4ccccc4c3)cs2)cc1 | . | / | . | . | /
CCC(=O)c1ccccc1OCCN1CCN(CC)CC1 | 38 | . | . | . | .
CN1CCN(CCCNC(=O)c2cn(C)c3ccc(S(=O)(=O)N(C)C)cc3c2=O)CC1 | . | . | . | . | .
CCOC(=O)c1c(C)[nH]c(C)c1S(=O)(=O)NCC1CCN(Cc2ccccc2OC)CC1 | 33 | . | . | . | .
O=C(CCc1nc2ccccc2c(=O)[nH]1)Nc1ccc(F)cc1 | . | . | . | . | .
O=C(CSc1ncccn1)NC(=O)c1ccccc1 | . | . | . | 34 | .
COc1cccc(C(=O)O/N=C(\N)c2ccncc2)c1 | . | 59 | . | . | .
CCC(=O)N/C(N)=N/c1nc(C)c2cc(OC)ccc2n1 | / | . | / | / | .
CSc1ccc(CN2CCC(Cc3ccccc3)CC2)cc1 | 31 | . | . | . | .
COc1cc(C(=O)N2CCN(S(=O)(=O)c3ccc(C)cc3C)CC2)ccc1OCC(=O)N1CCOCC1 | . | . | . | . | .
Nc1nnc(SCC(=O)Nc2cccc(F)c2)s1 | / | / | . | . | /
O=C(Nc1cccc(C(F)(F)F)c1)c1cc2c(s1)-c1ccccc1OC2 | 40 | . | . | . | .
Cc1ccc(C2C(C(=O)c3cccs3)=C(O)C(=O)N2c2nnc(C)s2)cc1 (centres undefined) | . | . | 40 | . | .
Clc1cccc(OCCn2cncn2)c1Cl | / | . | / | / | .
CC(C)[C@H](NC(=O)N1CCn2c1nc1ccccc12)C(=O)N[C@H](C(=O)O)c1ccccc1 | 58 | . | . | . | .
OCC1(Cc2ccccc2)CCN(Cc2ccccn2)CC1 | . | . | . | . | .
COc1ccccc1/C=C/C(=O)NCC(=O)N/N=C/c1cc(Br)ccc1OC | 64 | . | . | . | .
Cc1ccc2c(cnn2C(=O)CCCC(=O)NCc2ccc(Cl)cc2)c1 | . | . | . | . | .
CCCCCOc1ccc(C(=O)Nc2ccc(N3CCOCC3)cc2N2CCOCC2)cc1 | . | . | . | 78 | .
Cc1cc(C)cc(C(=O)NCCc2sc(-c3ccc(F)cc3)nc2C)c1 | / | / | . | / | /
Fc1ccc(CNc2cnccn2)cc1 | . | . | . | . | .
CCCCc1ccc(NC(=S)N2CCN(c3ccccn3)CC2)cc1 | . | . | . | . | .
O=C(NCCS(=O)(=O)N1CCN(c2ccc(F)cc2)CC1)c1ccco1 | 33.1 | . | . | . | .
Cc1ccc(CN2CCC(NC(=O)c3ccccc3)CC2)cc1 | 90 | . | . | . | .
COc1ccc(OC)c(NC(=O)C2CC(/C=C/c3ccccc3)=NO2)c1 (centres undefined) | . | . | 32.6 | . | .
COc1ccc(Cc2nnc(NC(=O)c3c(-c4ccccc4)noc3C)s2)cc1OC | . | / | . | . | /
